# Experimental data from PubChem BioAssay (EPA / NIEHS).
# Active and inactive are the calls of the source. Rule for the calls: active = hit-call score of the fitted dose curve at least 0.9, where 1 is the maximum; inactive = score below 0.9.
# Key:
# Conditions in all cases: mRNA level, 48 h; actives raise or lower the signal
# CYP2C9 (gene 1559) = assay: LTEA_HepaRG_CYP2C9: Life Technologies and Expression Analysis (LTEA) Assay for CYP2C9 using HepaRG (AID 2283484)
# Method in brief: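 Cells plated 48 h, switched to serum-free induction medium, then treated in duplicate for 48 h at eight concentrations (max 100 uM, 0.5% DMSO). RNA then analysed by qRT-PCR for CYP2C9; curves fitted in both directions relative to DMSO.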
# CYP2E1 (gene 1571) = assay: LTEA_HepaRG_CYP2E1: Life Technologies and Expression Analysis (LTEA) Assay for CYP2E1 using HepaRG (AID 2283485)
# Method in brief: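 HepaRG cells in serum-free induction medium exposed 48 h to test chemicals, 8 half-log concentrations up to 100 uM in 0.5% DMSO, duplicate. CYP2E1 mRNA by qRT-PCR, normalized to ACTB, GAPDH, POLR2A; bidirectional fit versus DMSO.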
# CYP4A11 (gene 1579) = assay: LTEA_HepaRG_CYP4A11: Life Technologies and Expression Analysis (LTEA) Assay for CYP4A11 using HepaRG (AID 2283486)
# Method in brief: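 Differentiated HepaRG cells, 48 h after plating, exposed in duplicate for 48 h to 8 half-log concentrations up to 100 uM in 0.5% DMSO in serum-free induction medium. CYP4A11 mRNA measured by TaqMan qRT-PCR, normalized to ACTB, GAPDH and POLR2A.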
# [1] = read-out: DNA damage-inducible transcript 3 (DDIT3), DDIT3 (gene 1649); assay: LTEA_HepaRG_DDIT3: Life Technologies and Expression Analysis (LTEA) Assay for DNA damage-inducible transcript 3 (DDIT3) using HepaRG (AID 2283488)
# Method in brief: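 Differentiated human HepaRG cells in serum-free induction medium were exposed in duplicate for 48 h to 8 concentrations (top 100 uM, half-log steps, 0.5% DMSO). DDIT3 mRNA measured by TaqMan qRT-PCR, normalized to ACTB/GAPDH/POLR2A; bidirectional fit versus DMSO.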
# [2] = read-out: Pro-epidermal growth factor (Homo sapiens) (UniProt P01133); assay: LTEA_HepaRG_EGF: Life Technologies and Expression Analysis (LTEA) Assay for Epidermal growth factor (EGF) using HepaRG (AID 2283489)
# Method in brief: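 HepaRG cells (~100,000/well, 48 h pre-culture) exposed in duplicate for 48 h in serum-free induction medium to 8 half-log concentrations up to 100 uM in 0.5% DMSO. EGF mRNA by qRT-PCR, normalized to ACTB/GAPDH/POLR2A; bidirectional fit versus DMSO.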
# [3] = read-out: Early growth response protein 1 (EGR1) transcription factor, EGR1 (gene 1958); assay: LTEA_HepaRG_EGR1: Life Technologies and Expression Analysis (LTEA) Assay for Early growth response protein 1 (EGR1) transcription factor using HepaRG (AID 2283490)
# Method in brief: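 Read-out is EGR1 mRNA level by qRT-PCR, normalized to three housekeeping genes and analysed for gain or loss of signal against 0.5% DMSO. Source cells: human HepaRG, treated 48 h at up to 100 uM in half-log dilutions.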
# [4] = read-out: Ezrin (EZR), EZR (gene 7430); assay: LTEA_HepaRG_EZR: Life Technologies and Expression Analysis (LTEA) Assay for Ezrin (EZR) using HepaRG (AID 2283491)
# Method in brief: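 Gain or loss of EZR mRNA is scored relative to 0.5% DMSO in human HepaRG cultures treated 48 h with test chemicals in duplicate, eight half-log concentrations from 100 uM.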
# [5] = read-out: Cytochrome P450 3A7 (Homo sapiens) (UniProt P24462); assay: LTEA_HepaRG_CYP3A7: Life Technologies and Expression Analysis (LTEA) Assay for CYP3A7 using HepaRG (AID 2283492)
# Method in brief: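 Differentiated HepaRG cells in serum-free induction medium exposed 48 h in duplicate to 8-point half-log series from 100 uM top in 0.5% DMSO. CYP3A7 mRNA by qRT-PCR, normalized to ACTB/GAPDH/POLR2A, bidirectional fit versus DMSO.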
# CYP3A5 (gene 1577) = assay: LTEA_HepaRG_CYP3A5: Life Technologies and Expression Analysis (LTEA) Assay for CYP3A5 using HepaRG (AID 2283493)
# Method in brief: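 Differentiated HepaRG cells in serum-free induction medium were dosed 48 h with test chemicals (8-point half-log series, top 100 uM, 0.5% DMSO, duplicate). CYP3A5 mRNA measured by qRT-PCR, normalized to ACTB, GAPDH, POLR2A; bidirectional fit versus DMSO.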
# [6] = read-out: Fatty Acid-Binding Protein 1 (FABP1), FABP1 (gene 2168); assay: LTEA_HepaRG_FABP1: Life Technologies and Expression Analysis (LTEA) Assay for Fatty Acid-Binding Protein 1 (FABP1) using HepaRG (AID 2283494)
# Method in brief: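 HepaRG, 48 h post-plating switched to serum-free induction medium, then dosed 48 h (duplicate, 8 pts, ≤100 uM, 0.5% DMSO). RNA → Fluidigm TaqMan qRT-PCR, FABP1 normed to ACTB/GAPDH/POLR2A. Bidirectional curve fit vs DMSO.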
# [7] = read-out: Cytochrome P450 4A22 (Homo sapiens) (UniProt Q5TCH4); assay: LTEA_HepaRG_CYP4A22: Life Technologies and Expression Analysis (LTEA) Assay for Cytochrome P450 4A22 (CYP4A22) using HepaRG (AID 2283495)
# Method in brief: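 Differentiated HepaRG cells in serum-free induction medium exposed 48 h in duplicate to eight half-log concentrations up to 100 uM in 0.5% DMSO. CYP4A22 mRNA quantified by TaqMan qRT-PCR, normalized to ACTB, GAPDH and POLR2A; bidirectional fit versus DMSO.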
# [8] = read-out: Glutathione S-Transferase (GSTA2), GSTA2 (gene 2939); assay: LTEA_HepaRG_GSTA2: Life Technologies and Expression Analysis (LTEA) Assay for Glutathione S-Transferase (GSTA2) using HepaRG (AID 2283497)
# Method in brief: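 HepaRG, 48 h dosing, 8-pt half-log CRC from 100 uM, 0.5% DMSO vehicle, n=2; RNA → Fluidigm TaqMan qRT-PCR; GSTA2 vs ACTB/GAPDH/POLR2A; gain/loss fit vs DMSO.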
# [9] = read-out: Glutamate-cysteine ligase catalytic (GCLC), GCLC (gene 2729); assay: LTEA_HepaRG_GCLC: Life Technologies and Expression Analysis (LTEA) Assay for Glutamate-cysteine ligase catalytic (GCLC) using HepaRG (AID 2283498)
# Method in brief: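 Read-out is GCLC transcript level by Fluidigm-based TaqMan qRT-PCR, normalized to three housekeeping genes and fitted in both directions relative to 0.5% DMSO. Human HepaRG cells received chemicals for 48 h, up to 100 uM.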
# [10] = read-out: growth arrest and DNA damage 45 (GADD45G), GADD45G (gene 10912); assay: LTEA_HepaRG_GADD45G: Life Technologies and Expression Analysis (LTEA) Assay for growth arrest and DNA damage 45 (GADD45G) using HepaRG (AID 2283499)
# Method in brief: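 Differentiated human HepaRG cells, 48 h post-plating, exposed 48 h in serum-free induction medium to 8 half-log concentrations (top 100 uM, 0.5% DMSO) in duplicate. GADD45G mRNA measured by Fluidigm TaqMan qRT-PCR, normalized to ACTB, GAPDH, POLR2A; bidirectional fit versus DMSO.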
# [11] = read-out: Glutamate-cysteine ligase regulatory (GCLM), GCLM (gene 2730); assay: LTEA_HepaRG_GCLM: Life Technologies and Expression Analysis (LTEA) Assay for Glutamate-cysteine ligase regulatory (GCLM) using HepaRG (AID 2283500)
# Method in brief: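 Differentiated human HepaRG cells exposed 48 h in serum-free induction medium to 8-point half-log concentrations (top 100 uM, 0.5% DMSO), in duplicate. GCLM mRNA quantified by qRT-PCR, normalized to ACTB, GAPDH, POLR2A; bidirectional fitting versus DMSO.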
# [12] = read-out: Glutathione S-transferase M3 (GSTM3), GSTM3 (gene 2947); assay: LTEA_HepaRG_GSTM3: Life Technologies and Expression Analysis (LTEA) Assay for Glutathione S-transferase M3 (GSTM3) using HepaRG (AID 2283501)
# Method in brief: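 Differentiated human HepaRG cells were exposed in duplicate for 48 h in serum-free induction medium, 8 points from 100 uM top in half-log steps, 0.5% DMSO. GSTM3 mRNA was measured by TaqMan qRT-PCR, normalized to ACTB, GAPDH and POLR2A; bidirectional fit versus DMSO.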
# [13] = read-out: Heat shock 70 kDa protein 1 (HSPA1A), gene 3303; assay: LTEA_HepaRG_HSPA1A: Life Technologies and Expression Analysis (LTEA) Assay for Heat shock 70 kDa protein 1 (HSPA1A) using HepaRG (AID 2283502)
# Method in brief: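 Differentiated human HepaRG cells in serum-free induction medium were exposed in duplicate for 48 h to eight concentrations (top 100 uM, half-log steps, 0.5% DMSO). HSPA1A mRNA was quantified by qRT-PCR, normalized to ACTB, GAPDH and POLR2A, and fitted bidirectionally against DMSO.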
# [14] = read-out: Hypoxia-inducible factor 1-alpha (Homo sapiens) (UniProt Q16665); assay: LTEA_HepaRG_HIF1A: Life Technologies and Expression Analysis (LTEA) Assay for Hypoxia-inducible factor 1 (HIF1A) Trancription factor using HepaRG (AID 2283503);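 note: HIF1A transcript by TaqMan qRT-PCR normalized to ACTB GAPDH and POLR2A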
# Method in brief: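 HepaRG, 48 h exposure, 8-pt half-log series from 100 uM, 0.5% DMSO vehicle, duplicates. Readout: HIF1A transcript by qRT-PCR (Fluidigm array), housekeeping-normalised. Bidirectional curve fit vs DMSO baseline.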
# [15] = read-out: Cytochrome P450 7A1 (Homo sapiens) (UniProt P22680); assay: LTEA_HepaRG_CYP7A1: Life Technologies and Expression Analysis (LTEA) Assay for Cytochrome P450 7A1 (CYP7A1) using HepaRG (AID 2283496)
# Method in brief: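 Gene expression endpoint in human HepaRG liver cells treated for 48 h with test chemicals (up to 100 uM, 0.5% DMSO). Values come from bidirectional concentration-response fitting versus DMSO.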
# [16] = read-out: Cytochrome P450 3A4 (Homo sapiens) (UniProt P08684); assay: LTEA_HepaRG_CYP3A4: Life Technologies and Expression Analysis (LTEA) Assay for CYP3A4 using HepaRG (AID 2283487)
# Method in brief: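 In a human hepatic line (HepaRG), duplicate wells were treated 48 h with up to 100 uM chemical in half-log dilutions. Endpoint: CYP3A4 mRNA induction or loss relative to 0.5% DMSO vehicle, by qRT-PCR.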
# Chain of Cytochrome P450 3A7 (Homo sapiens) (P24462 whole entry, looked up): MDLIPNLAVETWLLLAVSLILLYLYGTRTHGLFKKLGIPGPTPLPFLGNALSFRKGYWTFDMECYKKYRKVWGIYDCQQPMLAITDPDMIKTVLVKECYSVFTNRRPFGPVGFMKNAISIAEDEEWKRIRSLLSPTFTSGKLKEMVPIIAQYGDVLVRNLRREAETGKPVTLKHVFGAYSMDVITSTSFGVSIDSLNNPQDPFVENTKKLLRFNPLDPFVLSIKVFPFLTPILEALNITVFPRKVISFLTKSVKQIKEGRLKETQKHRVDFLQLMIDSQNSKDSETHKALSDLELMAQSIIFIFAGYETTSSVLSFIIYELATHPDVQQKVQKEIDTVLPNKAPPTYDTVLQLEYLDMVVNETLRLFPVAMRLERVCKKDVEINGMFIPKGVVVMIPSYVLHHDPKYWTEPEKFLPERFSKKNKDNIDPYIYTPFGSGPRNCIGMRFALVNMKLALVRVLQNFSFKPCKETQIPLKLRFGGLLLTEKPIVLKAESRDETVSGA
# Chain of Cytochrome P450 3A4 (Homo sapiens) (P08684 whole entry, looked up): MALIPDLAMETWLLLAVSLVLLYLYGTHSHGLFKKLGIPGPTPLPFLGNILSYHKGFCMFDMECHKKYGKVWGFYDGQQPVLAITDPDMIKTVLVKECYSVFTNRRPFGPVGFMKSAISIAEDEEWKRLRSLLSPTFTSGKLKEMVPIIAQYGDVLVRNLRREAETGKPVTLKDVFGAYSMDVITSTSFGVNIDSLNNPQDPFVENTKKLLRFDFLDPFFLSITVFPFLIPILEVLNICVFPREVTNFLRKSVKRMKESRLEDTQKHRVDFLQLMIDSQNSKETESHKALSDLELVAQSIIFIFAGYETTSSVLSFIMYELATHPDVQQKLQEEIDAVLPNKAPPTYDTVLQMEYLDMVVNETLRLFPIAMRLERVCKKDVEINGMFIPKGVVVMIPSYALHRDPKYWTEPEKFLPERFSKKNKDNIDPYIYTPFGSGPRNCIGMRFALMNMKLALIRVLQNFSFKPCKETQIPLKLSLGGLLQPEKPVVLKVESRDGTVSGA
# Chain of Hypoxia-inducible factor 1-alpha (Homo sapiens) (Q16665 whole entry, looked up): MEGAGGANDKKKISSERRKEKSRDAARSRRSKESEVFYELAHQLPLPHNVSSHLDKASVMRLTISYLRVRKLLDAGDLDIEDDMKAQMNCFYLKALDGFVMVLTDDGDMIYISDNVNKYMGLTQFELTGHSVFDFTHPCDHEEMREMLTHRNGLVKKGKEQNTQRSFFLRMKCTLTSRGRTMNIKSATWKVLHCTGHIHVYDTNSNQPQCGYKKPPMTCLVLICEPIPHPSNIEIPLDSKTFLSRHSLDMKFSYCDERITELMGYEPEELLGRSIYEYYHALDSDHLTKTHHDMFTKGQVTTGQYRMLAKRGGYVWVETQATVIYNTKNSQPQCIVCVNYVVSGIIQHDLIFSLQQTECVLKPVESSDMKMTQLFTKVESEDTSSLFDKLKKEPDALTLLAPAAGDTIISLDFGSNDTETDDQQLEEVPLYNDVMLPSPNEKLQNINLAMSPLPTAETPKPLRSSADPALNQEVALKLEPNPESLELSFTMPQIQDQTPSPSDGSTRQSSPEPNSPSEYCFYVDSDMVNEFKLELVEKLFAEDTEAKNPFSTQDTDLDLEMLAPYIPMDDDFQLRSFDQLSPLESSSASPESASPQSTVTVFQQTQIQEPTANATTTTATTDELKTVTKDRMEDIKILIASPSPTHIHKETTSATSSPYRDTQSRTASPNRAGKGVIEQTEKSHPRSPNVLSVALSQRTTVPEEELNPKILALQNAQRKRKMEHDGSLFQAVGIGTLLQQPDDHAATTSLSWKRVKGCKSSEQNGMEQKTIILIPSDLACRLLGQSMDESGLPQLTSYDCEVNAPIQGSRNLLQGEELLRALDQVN
structure (smiles),measurement,setting,value
COCC(C)OCC(C)OCC(C)O (stereo not given),outcome,CYP2C9 (gene 1559),inactive
same,AC50,CYP2E1 (gene 1571),50 µM (active)
same,outcome,CYP4A11 (gene 1579),inactive
same,outcome,[1],inactive
same,outcome,[2],inactive
same,outcome,[3],inactive
same,outcome,[4],inactive
same,outcome,[5],inactive
same,outcome,CYP3A5 (gene 1577),inactive
same,outcome,[6],inactive
same,outcome,[7],inactive
same,outcome,[8],inactive
same,outcome,[9],inactive
same,outcome,[10],inactive
same,outcome,[11],inactive
same,outcome,[12],inactive
same,outcome,[13],inactive
same,outcome,[14],inactive
CCCCCc1ccc(N)cc1,outcome,CYP2C9 (gene 1559),inactive
same,outcome,CYP2E1 (gene 1571),inactive
same,outcome,CYP4A11 (gene 1579),inactive
same,outcome,[1],inactive
same,outcome,[2],inactive
same,outcome,[3],inactive
same,outcome,[4],inactive
same,outcome,[5],inactive
same,outcome,CYP3A5 (gene 1577),inactive
same,outcome,[6],inactive
same,outcome,[7],inactive
same,outcome,[15],inactive
same,outcome,[8],inactive
same,outcome,[9],inactive
same,outcome,[10],inactive
same,outcome,[11],inactive
same,outcome,[12],inactive
same,outcome,[13],inactive
same,outcome,[14],inactive
CCN(Cc1cccc(S(=O)(=O)O)c1)c1ccc(C(=C2C=CC(=[N+](CC)Cc3cccc(S(=O)(=O)O)c3)C=C2)c2ccccc2S(=O)(=O)[O-])cc1,outcome,CYP2C9 (gene 1559),inactive
same,outcome,CYP2E1 (gene 1571),inactive
same,outcome,CYP4A11 (gene 1579),inactive
same,outcome,[1],inactive
same,outcome,[2],inactive
same,outcome,[3],inactive
same,outcome,[4],inactive
same,outcome,[5],inactive
same,outcome,CYP3A5 (gene 1577),inactive
same,outcome,[6],inactive
same,outcome,[7],inactive
same,outcome,[8],inactive
same,outcome,[9],inactive
same,outcome,[10],inactive
same,outcome,[11],inactive
same,outcome,[12],inactive
same,outcome,[13],inactive
same,outcome,[14],inactive
Cc1cc(F)ccc1-c1cc(N2CC[C@@H](O)[C@H]2CO)ncc1N(C)C(=O)C(C)(C)c1cc(C(F)(F)F)cc(C(F)(F)F)c1,outcome,CYP2C9 (gene 1559),inactive
same,AC50,CYP2E1 (gene 1571),10.3 µM (active)
same,AC50,CYP4A11 (gene 1579),15.7 µM (active)
same,AC50,[16],0.588 µM (active)
same,AC50,[1],71.1 µM (active)
same,AC50,[2],5.44 µM (active)
same,AC50,[3],61.2 µM (active)
same,AC50,[4],20.8 µM (active)
same,outcome,[5],inactive
same,outcome,CYP3A5 (gene 1577),inactive
same,AC50,[6],13.9 µM (active)
same,AC50,[7],16.4 µM (active)
same,AC50,[15],20 µM (active)
same,AC50,[8],10.4 µM (active)
same,AC50,[9],75.4 µM (active)
same,AC50,[10],20.1 µM (active)
same,AC50,[11],46.7 µM (active)
same,outcome,[12],inactive
same,AC50,[13],70.1 µM (active)
same,AC50,[14],74.6 µM (active)
OCCO,outcome,CYP2C9 (gene 1559),inactive
same,outcome,CYP2E1 (gene 1571),inactive
same,outcome,CYP4A11 (gene 1579),inactive
same,outcome,[16],inactive
same,outcome,[1],inactive
same,outcome,[4],inactive
same,outcome,[5],inactive
same,outcome,CYP3A5 (gene 1577),inactive
same,outcome,[6],inactive
same,outcome,[8],inactive
same,outcome,[9],inactive
same,outcome,[10],inactive
same,outcome,[11],inactive
same,outcome,[12],inactive
same,outcome,[13],inactive
same,outcome,[14],inactive
CCCCCCCCCCCO,outcome,CYP2C9 (gene 1559),inactive
same,outcome,CYP2E1 (gene 1571),inactive
same,outcome,CYP4A11 (gene 1579),inactive
same,outcome,[16],inactive
same,outcome,[1],inactive
same,outcome,[2],inactive
same,outcome,[4],inactive
same,outcome,[5],inactive
same,outcome,CYP3A5 (gene 1577),inactive
same,outcome,[6],inactive
same,outcome,[7],inactive
same,outcome,[15],inactive
same,outcome,[8],inactive
same,outcome,[9],inactive
same,outcome,[10],inactive
same,outcome,[11],inactive
same,outcome,[12],inactive
same,outcome,[13],inactive
same,outcome,[14],inactive
